# Laboratory results reported in the supplement of paper PMC6555819.
# How the values were obtained:
# Assay in all cases: PBM binding z-score (relative to random genomic background probes); higher = stronger binding; sequences stand for … in GC…GCGATTGACAGCGTAGAATGAAGG
# [1] = system: LXRa:RXRa (NR concentration 270 nM, RXRa partner concentration 90 nM)
# Procedure, shortened: (§1)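 Ligand-free nuclear receptor dimers were applied to custom Agilent 4×180K protein-binding microarrays whose double-stranded probes carried direct-repeat seeds, single-nucleotide variants, half-site ablations and random human genomic background sequences in 34-nt variable regions. Incubation lasted 1 h. Binding z-scores were computed against the random background probes from regression-normalized fluorescence.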
# [2] = system: LXRa homodimer (NR concentration 270 nM)
# Procedure, shortened: as §1
# [3] = system: LXRb homodimer (NR concentration 270 nM)
# Procedure, shortened: as §1
# [4] = system: PPARa:RXRa (NR concentration 270 nM, RXRa partner concentration 90 nM)
# Procedure, shortened: as §1
# [5] = system: PPARg:RXRa (NR concentration 180 nM, RXRa partner concentration 90 nM)
# Procedure, shortened: as §1
# [6] = system: PPARg:RXRa 270nM:90nM, anti-RXR (NR concentration 270 nM, RXRa partner concentration 90 nM)
# Procedure, shortened: as §1
# [7] = system: PPARg:RXRa 30nM:10nM, anti-RXR (NR concentration 30 nM, RXRa partner concentration 10 nM)
# Procedure, shortened: as §1
# [8] = system: PPARg:RXRa 90nM:30nM, anti-RXR (NR concentration 90 nM, RXRa partner concentration 30 nM)
# Procedure, shortened: as §1
# [9] = system: PPARg:RXRa DBDmut IVT, anti-RXR (DBD mutation: RXRa K156A/R161A, NR concentration 270 nM, RXRa partner concentration 90 nM)
# Procedure, shortened: as §1
# [10] = system: PPARg:RXRa IVT, anti-PPARg (NR concentration 270 nM, RXRa partner concentration 90 nM)
# Procedure, shortened: as §1
# [11] = system: PPARg DBDmut:RXRa IVT, anti-PPARg (DBD mutation: PPARg1 K132A/R137A, NR concentration 270 nM, RXRa partner concentration 90 nM)
# Procedure, shortened: as §1
# [12] = system: PPARg DBDmut IVT, anti-PPARg (DBD mutation: PPARg1 K132A/R137A, NR concentration 270 nM)
# Procedure, shortened: as §1
# [13] = system: PPARg homodimer (NR concentration 180 nM)
# Procedure, shortened: as §1
# [14] = system: PXR:RXRa (NR concentration 270 nM, RXRa partner concentration 90 nM)
# Procedure, shortened: as §1
# [15] = system: PXR homodimer (NR concentration 270 nM)
# Procedure, shortened: as §1
# [16] = system: RARa:RXR (NR concentration 270 nM, RXRa partner concentration 90 nM)
# Procedure, shortened: as §1
# [17] = system: RARa homodimer (NR concentration 270 nM)
# Procedure, shortened: as §1
# [18] = system: RARb:RXRa (NR concentration 270 nM, RXRa partner concentration 90 nM)
# Procedure, shortened: as §1
# [19] = system: RARb homodimer (NR concentration 270 nM)
# Procedure, shortened: as §1
# [20] = system: FXR:RXRa (NR concentration 270 nM, RXRa partner concentration 90 nM)
# Procedure, shortened: as §1
Sequence,PBM binding z-score [1],PBM binding z-score [2],PBM binding z-score [3],PBM binding z-score [4],PBM binding z-score [5],PBM binding z-score [6],PBM binding z-score [7],PBM binding z-score [8],PBM binding z-score [9],PBM binding z-score [10],PBM binding z-score [11],PBM binding z-score [12],PBM binding z-score [13],PBM binding z-score [14],PBM binding z-score [15],PBM binding z-score [16],PBM binding z-score [17],PBM binding z-score [18],PBM binding z-score [19],PBM binding z-score [20]
ATCGAAAGGTCGAAGGTGCGTATACCCACCCGAA,3.22,0.0571,0.0928,4.12,3.21,3.25,1.01,2.44,-0.0152,1.39,0.552,0.658,0.794,2.17,-0.19,3.01,0.303,3.68,2.42,
AGTCAAAGTTCAGGACGAGGTAACGTTAAGCACG,3.74,1.1,0.0351,3.34,4.29,4.64,2.03,3.86,-0.183,1.92,0.603,0.235,2.35,3.11,1.65,2.78,0.838,4.3,3.3,
TCTAGTGGGTCAAAGGTCACACACTCGAAATGCG,,3.93,1.59,,,11.1,12.2,12.6,7.68,8.52,2.65,1.71,4.18,,1.74,,2.97,,5.22,7.63
CCTTACGGGTAACGAGGTTATAGCACGACGAGCG,0.424,-0.553,-0.211,1.62,1.49,1.14,0.156,0.641,1.07,1.82,-0.344,-1.05,0.604,0.822,0.153,1.3,0.476,0.589,0.484,
ATCGAAAGGTCGTGAGGTAAGTATACAGAAAGGC,,0.488,0.774,,4.03,4.37,1.57,3.06,0.266,2.1,1.96,0.952,2.1,3.42,0.535,4.43,1.16,3.99,2.76,5.54
CCGAGTAGGTTACGAGGGGTCATTCAGTGCGAAT,,6.16,,,4.13,4.4,1.73,3.54,4.41,4.3,,,4.32,,10.4,6.71,1.29,3.35,3.68,4.94
CCGAGTAGGTTACTAGGGGGCATTCAGTGCGAAT,,6.06,,,2.37,3.48,1.14,2.93,4.55,4.9,,,1.47,4.21,6.49,2.34,0.177,1.92,2.16,2.3
AGAATGAGGTCATTAAGATCAGGGAATTGCGGTC,5.58,2.12,1.68,6.05,6.93,6.63,3.8,5.83,6.03,6.13,2.24,0.816,3.54,5.46,5.08,5.31,0.745,4.79,3.96,
AGTCAAAGTGCATCTAGGTAACGTAAGATATGCT,0.188,-0.289,-0.415,1.21,2,2.08,0.727,1.47,0.592,2.46,0.878,0.653,0.197,0.516,0.154,0.595,-0.00454,1.53,0.456,
CCGAGAAGGTTACGAGGGGGCATTCAGTGCGAAT,,1.76,,,1.9,2.99,0.996,1.72,1.32,2.5,,,2.11,5.85,5.71,4.07,0.612,3.24,2.66,4.03
TAGCCTAGGTCATGCGGCCCAGTATAGTGTCGGC,3.19,0.125,-0.105,3.52,2.04,2.49,0.144,1.04,1.17,2.78,-0.45,-0.404,0.605,1.27,-0.926,2.1,-0.495,3.72,2.78,
ACTCGGTGGACAAAGGTCAGAGCTACGCCAGTGA,3.52,0.715,-0.512,,6.18,6.42,5.2,6.63,0.195,3.04,-0.478,-0.742,2,3.37,-0.0874,4.02,0.366,3.96,4.06,
GGAACGAGGTCATTCGAGTTGATAGCATGGCGAT,6.43,1.91,1.68,5.98,6.59,6.55,3.27,5.58,5.42,5.89,0.79,0.0541,1.95,,7.74,5.14,-0.0279,4.9,3.81,
ATATGTAGGTTAAGCGTCATTCAGGTTGGTTCGC,1.08,0.422,0.251,4.16,6.75,6.77,5,6.63,7.13,7.49,1.71,1.99,1.04,0.685,-0.178,0.705,0.512,1.17,0.88,
AGAATGAGGTCAAGATCAGGGAAACAGAATACAT,5.9,0.974,1.7,,7.59,6.96,4.75,6.74,5.82,6.55,2.94,2.9,3.03,4.67,1.43,5.28,1.39,5.21,3.8,
TCTGCTAGGTCAACGATGGTCAGTTAATCTGCTA,2.65,-0.279,0.325,,2.14,2.8,1.79,2.47,4.02,4.08,0.247,0.848,1.07,1.88,-0.482,2.17,-0.966,4.04,3.26,
